# Only some compounds are listed: those with a hit (about 4.6% of all), similar ones and a draw of the others.
# Wee1 degr inh: Wee1 degradation inhibitors, primary screen, cell-based, HeLa, Wee1K328M-luciferase, luminescence; Wee1-like protein kinase (Homo sapiens), P30291; HeLa Luc-Wee1K328M stability; 100% = proteasome inhibitor MG132 effect; reporter increase, % at 5 µM; hit rate 1.2% among 220,000; AID 1321, 2008;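 active = activation above the mean of all tested compounds plus 3 SD, set per screening run, cut at about 8.8% in these data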;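 note: cells exposed to compound for 20 h before luminescence read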
# DAX1 inh-1: DAX1 (NR0B1) inhibitors on StAR promoter, primary screen, cell-based, luminescence, SF-1 (NR5A1), full-length DAX-1. HEK293T StAR-luciferase reporter, SF-1/DAX-1 repression relief. inhibition, % at 6.8 µM. hit rate 1.1% among 370,000. AID 652010, 2013;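 active = inhibition above the mean over all tested compounds plus 3 SD, cut at about 3.6% in these data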;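 note: higher inhibition means more luminescence from relief of DAX-1 repression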
# hgDAF-12 ag: H. glycines DAF-12 receptor agonists, primary screen, cell-based, luminescence, HEK293, GAL4 fusion, UAS-luciferase; Nuclear hormone receptor DAF-12 (Heterodera glycines), GAL4 fusion; HEK293 GAL4-hgDAF12 UAS-luciferase reporter, agonist luminescence; normalized to butyrate control; activation, % at 6.8 µM; hit rate 1.8% among 370,000; AID 687014, 2013;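 active = activation above a cutoff set at the mean of all screened compounds plus 3 SD, cut at about 10% in these data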
# ssDAF12 agonist: S. stercoralis DAF-12 nuclear receptor activators, primary screen, cell-based, luminescence, HEK293, GRIP1 co-expression, lit1-tk-luc | Nuclear hormone receptor DAF-12 (Strongyloides stercoralis) | HEK293 ssDAF-12/GRIP1 lit1-tk-luc reporter; % of 3 µM dafachronic acid response | activation, % at 6.8 µM | hit rate 1% among 370,000 | AID 652126, 2013;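 active = activation above the mean over all tested compounds plus 3 SD, cut at about 0.9% in these data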
# hcDAF-12 act: H. contortus DAF-12 nuclear receptor activators, primary screen, cell-based, luminescence, HEK293, lit1-tk-luc reporter; AID 652067, 2013; HEK293 hcDAF-12 lit1-tk-luc reporter; 0% DMSO, 100% Δ7-dafachronic acid; hit rate 1.4% among 370,000; activation, % at 6.8 µM;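 active = activation above the mean of all tested compounds plus 3 SD, cut at about 5.5% in these data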
# DAX1 inh-2: DAX1 (NR0B1) inhibitors, primary screen, cell-based, HEK293, Gal4-DAX1, luciferase luminescence; hit rate 0.99% among 340,000; HEK293 Gal4-DAX1 luciferase reporter; Nuclear receptor subfamily 0 group B member 1 (Homo sapiens), P51843; inhibition, % at 6.75 µM;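 active = inhibition above the mean over all tested compounds plus 3 SD, cut at about 4.2% in these data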;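 note: inhibition shows as a rise in luminescence from relieved DAX1 repression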
# Target sequence (P51843 207-470 limits assumed): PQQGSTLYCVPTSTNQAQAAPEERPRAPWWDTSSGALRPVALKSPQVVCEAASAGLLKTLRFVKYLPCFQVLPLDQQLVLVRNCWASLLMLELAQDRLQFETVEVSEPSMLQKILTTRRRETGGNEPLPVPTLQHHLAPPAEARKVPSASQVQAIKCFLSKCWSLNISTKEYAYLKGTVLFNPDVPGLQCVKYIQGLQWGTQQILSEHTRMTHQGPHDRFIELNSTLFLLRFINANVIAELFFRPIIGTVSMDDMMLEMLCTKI
# A number is an active result; n = inactive; x = no result shown.
SMILES,Wee1 degr inh,DAX1 inh-1,hgDAF-12 ag,ssDAF12 agonist,hcDAF-12 act,DAX1 inh-2
COCCn1c(SCc2ccc(F)cc2)nc2c1c(=O)[nH]c(=O)n2C,x,n,n,n,n,n
COc1ccc(-c2nc(SC)n(C(=O)c3ccco3)n2)cc1,n,n,n,n,n,4.2
COc1ccc(-c2ccc(S(=O)(=O)N3CCCC3)cc2)cc1,n,n,n,n,n,5.2
O=C(C(=O)N1CCN(c2ccncc2)CC1)c1cccc(Br)c1,x,n,n,n,n,x
O=C(NCc1ccco1)C1CCCN(S(=O)(=O)c2ccc(F)cc2)C1 (centres undefined),x,n,n,n,n,x
O=C(COC(=O)c1cc(Cl)nc(Cl)c1)NCCc1ccc(F)cc1,x,n,n,1.6,n,n
CC(=O)N1C=Cc2c(c(C)c3c([nH]c4ccccc43)c2C)C1,n,x,x,x,x,x
CC1=C(C(=O)N(C(C)C)C(C)C)CC(CC(=O)NCCN2CCOCC2)C(=O)N1Cc1ccc(F)cc1 (centres undefined),x,n,n,n,n,x
CCCCCn1nc(C)c(/C=N/NC(=O)c2ccoc2C)c1C,n,3.6,13,n,n,n
S=C(Nc1ccc2c(c1)OCO2)N1CCN(Cc2ccco2)CC1,n,n,11,n,n,n
COc1ccc(OC)c(Cc2nnc(CCC(=O)N3CCN(C4CCCC4)CC3)o2)c1,x,3.7,n,n,n,n
C(=Cc1cnc2ccccc2n1)c1ccc2c(c1)OCO2,x,n,n,n,n,n
CC1(C(=O)NS(=O)(=O)c2ccccc2Cl)CCN1C(=O)C/C=C/c1ccccc1 (centres undefined),x,n,11.6,n,n,x
COc1cc(C(=O)Nc2ccc3c(c2)nc(C)n3C)cc(OC)c1OC,x,n,n,n,n,n
O=C(Nc1ccc(F)c(Cl)c1)C1Cc2c(-c3ccco3)ccnc2O1 (centres undefined),x,n,n,n,n,x
O=C(CN1C(=O)NC2(CCCCCC2)C1=O)c1ccc(F)cc1,x,n,n,n,n,n
Cc1c(/C=C(\CC(=O)O)c2nc3ccccc3s2)cc(C#N)n1C,n,n,n,n,5.6,n
CCN(c1ccccc1)S(=O)(=O)c1cc(NC(=O)CSc2n[nH]c(=O)[nH]c2=O)ccc1Cl,9.2,n,n,n,n,n
N#Cc1ccc(Cn2ccc3ccc(-c4ccc5ccn(C(=O)C6CCCCC6)c5c4)cc32)cc1,x,n,n,n,n,x
CCC1CCC/C1=N\NC(=O)c1ccccc1Cl (centres undefined),x,n,n,n,n,x
O=C(NCc1ccc2c(c1)OCO2)c1ccc2c(c1)OCCO2,n,n,n,n,n,n
N#CC1=C2SC=C(c3ccc(Br)cc3)N2CCCC1=O,n,3.7,11.3,n,n,n
Cc1cc(=S)c2ccccc2[nH]1,n,n,n,1.3,n,n
COCc1[nH]nc2c1C(c1ccc(F)cc1)N(Cc1ccccc1)C2=O (centres undefined),x,n,n,n,n,x
O=C(Cc1nc2ccccc2[nH]1)c1ccc([N+](=O)[O-])cc1,n,n,n,n,n,n
SMILES,Wee1 degr inh,DAX1 inh-1,hgDAF-12 ag,ssDAF12 agonist,hcDAF-12 act,DAX1 inh-2
O=C(CN1C(=O)NC2(CCCC2)C1=O)Nc1nc2ccccc2s1,x,n,n,n,5.8,n
CC(=O)Nc1ccc(CN2C(=O)C(Cc3ccccc3)ON=C2c2ncccc2C)cc1 (centres undefined),x,n,n,n,n,x
C=CCOC(=O)N1CCN(C(=O)c2ccc3nc(C)n(C4CCCC4)c3c2)CC1,x,n,n,n,n,x
O=C(O)CCn1cc(/C=C2/NC(=S)N(c3ccccc3)C2=O)c(-c2ccccc2)n1,n,n,n,n,n,n
COc1ccc(S(=O)(=O)N2CCN(C(=O)C3CC3)CC2)cc1,x,n,n,n,n,4.2
CC(=O)Nc1cc(-c2ccsc2)cn2c(-c3ccc(F)cc3)cnc12,x,n,n,n,n,x
COc1ccc(-c2noc(CCC(=O)N3CCN(c4ccc(Cl)cc4)CC3)n2)cc1,x,n,n,n,n,n
COc1ccc2c(c1)CNC2CS(=O)(=O)NCC(C)C (centres undefined),x,n,n,n,n,x
COc1ccccc1N(CC(=O)NC1CCCCC1)S(=O)(=O)c1cccs1,9.9,n,n,n,n,n
CCOc1ccccc1C(=O)NCC(=O)N1CCN(Cc2ccc3c(c2)OCO3)CC1,x,x,x,x,x,n
O=c1[nH]c(CSc2ccccn2)nc2c1oc1ccccc12,n,4.4,12,n,n,n
CCN(CC)CCNC(=O)/C(=C/c1cn(C)c2ccccc12)NC(=O)c1ccc(OC)c(OC)c1,n,n,n,n,n,5.2
N#Cc1ccc(S(=O)(=O)N2CCCc3nc(-c4ccc(F)cc4)ccc32)cc1,x,n,n,1.7,n,x
O=C(/C=C/c1ccc([N+](=O)[O-])cc1)Nc1cccnc1,10.1,n,n,n,n,n
CCCN(C)C1CN(Cc2cn(Cc3cccc(Cl)c3)nn2)S(=O)(=O)C1 (centres undefined),x,n,n,n,n,x
Cc1noc(C)c1NC(=O)Nc1ccc2c(c1)C(=O)N([C@H](C)CO)C[C@@H](C)[C@@H](CN(C)S(=O)(=O)c1cn(C)cn1)OCCCC[C@H](C)O2,x,n,n,n,n,n
CC(=O)Nc1cccc(/C(C)=N/NC(=O)c2ccc3c(c2)OCO3)c1,n,n,n,n,n,n
CCOc1ccc(/C=N/NC(=O)c2[nH]ncc2Br)c(O)c1,n,n,n,n,n,n
Nc1nc(-c2ccccc2)c(N=Nc2ccccc2Cl)s1,n,n,n,n,5.8,n
COC(=O)c1c(C)oc(C)c1S(=O)(=O)N1CCCC1,n,n,n,n,n,4.4
COc1ccc(OC)c(S(=O)(=O)N2CCC(c3nc4ccccc4[nH]3)CC2)c1,x,4.1,n,n,n,n
Cc1c(Cl)cccc1S(=O)(=O)Nc1ccnn1C,n,n,n,n,n,4.3
Cc1ccc2nc(-c3ccccc3)c(Cc3ccsc3)n2c1,x,n,n,2.1,n,x
